# In PubChem BioAssay AID651592 (Sanford-Burnham Center for Chemical Genomics, 2012):
# Calls of active or inactive are those of the source.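 How the source made its calls: active means NF-kB reporter IC50 at most 10 µM, IL-8 IC50 within fivefold of it with bacterial filtrate but not with TNF-alpha; inactive means the rest.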
# Test: inhibitors of NFkB activation in CF airway cells, SAR follow-up, KKLEB cells, panel, IL8 HTRF, NFkB-GFP (AID 651592);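 further: immortalized cystic fibrosis airway epithelial KKLEB cells with an NF-kB GFP reporter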
# Conditions: PAF/TNFa-induced NFkB-GFP / IL8 HTRF, CF-PAF assay, mean of runs
row,SMILES,outcome
1,O=C(Nc1ccc(N2CCN(C(=O)c3ccccc3F)CC2)cc1)c1ccncc1,inactive
2,O=C(Nc1ccc(N2CCN(C(=O)c3ccccc3)CC2)cc1)c1cncc(Br)c1,active
3,O=C(Nc1ccc(N2CCN(C(=O)c3ccccc3F)CC2)cc1)c1cc(Br)cc(Br)c1,inactive
4,O=C(Nc1ccc(N2CCN(C(=O)c3ccc(F)cc3)CC2)cc1)c1ccccc1,inactive
5,O=C(Nc1ccc(N2CCN(C(=O)c3ccccc3F)CC2)cc1)c1cccnc1,inactive
6,O=C(Nc1ccc(N2CCN(C(=O)c3ccccc3Cl)CC2)cc1)c1ccccn1,inactive
7,O=C(Nc1ccc(N2CCN(C(=O)c3ccccc3)CC2)cc1)c1ccccn1,inactive
8,O=C(Nc1ccc(N2CCN(C(=O)c3ccccc3Cl)CC2)cc1)c1ccccc1,active
9,CCOc1ccc(NCc2cc3c(-c4ccc(OC)c(OC)c4)nn(-c4ccccc4)c3[nH]c2=O)cc1,inactive
10,O=C(Nc1ccc(N2CCN(C(=O)c3ccccc3Cl)CC2)cc1)c1ccncc1,inactive
11,O=C(Nc1ccc(N2CCN(C(=O)c3ccccc3)CC2)cc1)c1cccc(Br)c1,inactive
12,CCOc1ccc(NCc2cc3c(C(C)(C)C)nn(-c4ccc(Cl)cc4)c3[nH]c2=O)cc1,inactive
13,O=C(Nc1ccc(N2CCN(C(=O)c3ccccc3Cl)CC2)cc1)c1cncc(Br)c1,active
14,O=C(Nc1ccc(N2CCN(C(=O)c3ccccc3F)CC2)cc1)c1cccc(Br)c1,inactive
15,Cc1ccc(CNCc2cc3c(C(C)(C)C)nn(-c4ccccc4)c3[nH]c2=O)cc1,inactive
16,CCOc1ccc(NCc2cc3c(C)nn(-c4ccccc4)c3[nH]c2=O)cc1,inactive
17,O=C(Nc1ccc(N2CCN(C(=O)c3ccccc3F)CC2)cc1)c1ccccn1,inactive
18,O=C(Nc1ccc(N2CCN(C(=O)c3ccc(F)cc3)CC2)cc1)c1ccccn1,inactive
